Results filed as inconclusive are left out. Entries that show only a call come without a potency. Active and inactive are the calls of the source. Calls follow the shape of the dose curve; as a rule, active = well fitted curve in the direction sought with a large enough effect; inconclusive = small, poorly fitted or top-dose-only effect, or another doubt; inactive = no such curve, though single readings can be large; an effect the other way counts as inactive or inconclusive.
Experiments:
[1] = target: Rap guanine nucleotide exchange factor 3 (Homo sapiens) (UniProt O95398); experiment: Confirmatory qHTS for antagonist of cAMP-regulated guanine nucleotide exchange factor 3 (EPAC1) (AID 1645880); settings: EPAC1 Rap1B-BODIPY-GDP exchange, fluorescence; series mostly up to 115 µM; also: nearly all actives have a fitted effect of over 55% in size; also: potency is read from the fitted curve at half-maximal effect
Rap guanine nucleotide exchange factor 3 (Homo sapiens), sequence (O95398 whole entry, looked up): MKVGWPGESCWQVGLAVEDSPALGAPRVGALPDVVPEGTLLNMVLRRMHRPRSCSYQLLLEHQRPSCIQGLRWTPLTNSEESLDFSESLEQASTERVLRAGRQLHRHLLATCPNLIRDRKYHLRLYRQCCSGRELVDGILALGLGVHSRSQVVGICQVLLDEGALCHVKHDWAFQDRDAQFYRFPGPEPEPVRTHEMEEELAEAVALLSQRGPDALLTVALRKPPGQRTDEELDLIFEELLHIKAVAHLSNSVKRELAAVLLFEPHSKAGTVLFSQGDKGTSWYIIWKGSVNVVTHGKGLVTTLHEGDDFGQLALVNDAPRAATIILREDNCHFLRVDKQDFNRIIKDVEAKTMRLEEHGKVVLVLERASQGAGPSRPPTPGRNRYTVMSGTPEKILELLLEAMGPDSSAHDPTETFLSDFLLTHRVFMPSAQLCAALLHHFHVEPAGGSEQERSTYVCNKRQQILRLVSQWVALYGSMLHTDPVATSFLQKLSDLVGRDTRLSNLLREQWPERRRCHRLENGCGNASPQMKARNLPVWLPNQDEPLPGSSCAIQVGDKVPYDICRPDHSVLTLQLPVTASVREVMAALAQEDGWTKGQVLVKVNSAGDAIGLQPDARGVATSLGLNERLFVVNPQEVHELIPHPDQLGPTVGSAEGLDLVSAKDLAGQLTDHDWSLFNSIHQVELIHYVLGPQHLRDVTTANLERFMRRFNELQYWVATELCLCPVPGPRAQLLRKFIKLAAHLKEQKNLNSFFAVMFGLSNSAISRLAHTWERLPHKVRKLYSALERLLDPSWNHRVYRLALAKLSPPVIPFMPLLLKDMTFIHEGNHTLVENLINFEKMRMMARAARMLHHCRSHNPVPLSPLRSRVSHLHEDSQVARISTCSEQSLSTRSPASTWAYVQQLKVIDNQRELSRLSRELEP
Method in brief: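 Released BODIPY-GDP fluoresces less than Rap1-bound BODIPY-GDP; the signal is followed at 480/540 nm at 5-min intervals over 30 min, after 5 min at room temperature. Reactions contain 100 nM EPAC1, 250 nM RAP1B-BODIPY-GDP and 50 uM GDP; results are normalized to ATA and DMSO.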

[2] = target: Rap guanine nucleotide exchange factor 3 (Homo sapiens) (UniProt O95398); experiment: Confirmatory qHTS for agonist of cAMP-regulated guanine nucleotide exchange factor 3 (EPAC1) (AID 1645881); settings: EPAC1 Rap1B BODIPY-GDP exchange fluorescence; series mostly up to 154 µM;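 also: EPAC1 catalysed release of BODIPY-GDP from Rap1B seen as fluorescence loss; nearly all actives have a fitted effect of over 75% in size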
[3] = target: Rap guanine nucleotide exchange factor 4 (Homo sapiens) (UniProt Q8WZA2); experiment: Confirmatory qHTS for agonist of cAMP-regulated guanine nucleotide exchange factor 4 (EPAC2) (AID 1645884); settings: EPAC2 GEF activity, Rap1B-BODIPY-GDP fluorescence; series mostly up to 154 µM;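 also: nucleotide exchange releases bodipy-GDP from Rap1 and this lowers its fluorescence; nearly all actives have a fitted effect of over 65% in size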
Rap guanine nucleotide exchange factor 4 (Homo sapiens), sequence (Q8WZA2 whole entry, looked up): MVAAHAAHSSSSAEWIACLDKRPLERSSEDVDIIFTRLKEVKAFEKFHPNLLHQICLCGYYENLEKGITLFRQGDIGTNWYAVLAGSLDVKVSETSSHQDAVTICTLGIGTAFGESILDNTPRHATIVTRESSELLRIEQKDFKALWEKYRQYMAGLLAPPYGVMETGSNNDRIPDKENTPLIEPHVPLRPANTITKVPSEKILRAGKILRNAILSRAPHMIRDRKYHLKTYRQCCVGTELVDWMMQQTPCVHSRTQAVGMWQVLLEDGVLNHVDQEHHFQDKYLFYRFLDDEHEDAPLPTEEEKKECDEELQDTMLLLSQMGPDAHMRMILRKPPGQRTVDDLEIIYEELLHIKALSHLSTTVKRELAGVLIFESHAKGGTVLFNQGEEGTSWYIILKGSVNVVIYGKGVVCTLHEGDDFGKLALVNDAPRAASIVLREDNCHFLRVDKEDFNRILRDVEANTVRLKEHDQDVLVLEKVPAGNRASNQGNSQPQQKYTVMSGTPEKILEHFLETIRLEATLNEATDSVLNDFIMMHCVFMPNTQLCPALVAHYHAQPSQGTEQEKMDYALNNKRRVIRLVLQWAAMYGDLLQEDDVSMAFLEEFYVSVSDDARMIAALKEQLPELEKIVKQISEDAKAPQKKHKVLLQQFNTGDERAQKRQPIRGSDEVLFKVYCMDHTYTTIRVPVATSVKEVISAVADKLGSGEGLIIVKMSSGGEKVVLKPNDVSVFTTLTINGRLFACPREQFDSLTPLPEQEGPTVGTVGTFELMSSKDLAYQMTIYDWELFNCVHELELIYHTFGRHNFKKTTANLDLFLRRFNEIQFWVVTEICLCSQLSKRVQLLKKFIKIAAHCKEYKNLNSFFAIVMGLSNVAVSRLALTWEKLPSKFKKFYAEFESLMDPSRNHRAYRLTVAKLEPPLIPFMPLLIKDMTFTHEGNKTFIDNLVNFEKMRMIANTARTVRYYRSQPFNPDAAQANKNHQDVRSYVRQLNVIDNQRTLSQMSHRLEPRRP

[4] = target: Rap guanine nucleotide exchange factor 4 (Homo sapiens) (UniProt Q8WZA2); experiment: Confirmatory qHTS for antagonist of cAMP-regulated guanine nucleotide exchange factor 4 (EPAC2) (AID 1645885); settings: EPAC2 Rap1B-BODIPY-GDP exchange fluorescence, biochemical; series mostly up to 114 µM; also: nearly all actives have a fitted effect of over 25% in size
[5] = target: Rap guanine nucleotide exchange factor 3 (Homo sapiens) (UniProt O95398); experiment: Counterscreen qHTS for antagonist of cAMP-regulated guanine nucleotide exchange factor 3 (EPAC1) (AID 1645888); settings: Rap1B-BODIPY-GDP nucleotide exchange, fluorescence; series mostly up to 154 µM
Method in brief: (§1)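 Rap1B-BODIPY-GDP 250 nM + GDP 50 uM; cpds 7-pt, final 9.74 nM–152 uM (activator mode) or from 7.32 nM upwards (inhibitor mode); RT; FI 480/540 nm at 5 and 30 min, then ± cAMP, reread.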

[6] = target: Rap guanine nucleotide exchange factor 3 (Homo sapiens) (UniProt O95398); experiment: Counterscreen qHTS for agonist of cAMP-regulated guanine nucleotide exchange factor 3 (EPAC1) (AID 1645889); settings: EPAC1 Rap1B-BODIPY-GDP exchange, fluorescence; series mostly up to 154 µM; also: nearly all actives have a fitted effect of over 40% in size
Method in brief: as §1

SMILES | Potency [1] | Potency [2] | Potency [3] | Potency [4] | outcome [5] | Potency [6] | activation [3] | activity change, negative = inhibition [4] | activity change, negative = inhibition [5]
COc1ccc(N2C(=O)NC(=O)/C(=C/c3ccc([N+](=O)[O-])s3)C2=O)cc1 | 33.8 µM (active) | inactive | inactive | inactive | inactive | inactive | – | – | –
CCOC(=O)[C@]12Cc3ccccc3[C@H]1N(C1CCCCC1)C(=O)c1cc(OC)ccc12 | inactive | inactive | inactive | inactive | inactive | – | – | – | –
O=C1NC(=S)N(c2ccccc2)C(=O)/C1=C/c1ccco1 | 9.53 µM (active) | inactive | inactive | inactive | inactive | inactive | – | – | –
O=C1NC(=O)N(c2cccc(Cl)c2)C(=O)/C1=C\c1ccc(Sc2nc3ccccc3[nH]2)o1 | 28.2 µM (active) | inactive | – | – | – | – | 5.77% [at 17.1 µM, percent relative to cAMP agonist control] (inactive) | 0.757% [at 12.7 µM] (inactive) | 2.39% [at 30.8 µM] (inactive)
CCOC(=O)[C@]12Cc3ccsc3[C@H]1N(Cc1ccccc1)C(=O)c1ccccc12 | inactive | inactive | inactive | – | – | – | – | – | –
Cc1ccc(N2C(=O)NC(=O)/C(=C\c3cc(C)n(-c4sc5c(c4C#N)CCCC5)c3C)C2=O)cc1 | 16.9 µM (active) | inactive | inactive | inactive | inactive | – | – | – | –
Cc1ccc(N2C(=O)NC(=O)/C(=C\C=C\c3ccco3)C2=O)cc1C | 33.8 µM (active) | inactive | inactive | inactive | inactive | inactive | – | – | –

Source: PubChem BioAssay (NCATS)
